Assay outcomes deposited in PubChem BioAssay by National Center for Advancing Translational Sciences (NCATS).
Lassa entry inh = inhibitors of Lassa virus binding or cell entry; Lassa virus pseudotype entry inhibition, cell reporter; Potency, µM (series often up to 37.9 µM), usual class: inhibitors; hit rate 1.2% among 300,000; calls by dose curve; tested in HEK293 cells; note: nearly all actives have a fitted effect of over 50% in size
HCMV inh = inhibitors of human cytomegalovirus; hit rate 4.5% among 410,000; HFF cells, HCMV-luciferase reporter, 72 h; hits give low values; AID 1259415; activity change, negative = inhibition, % at 57.5 µM; in the data active = activity change below about -60%; inconclusive = no clear call, values can overlap the other calls; inactive = above about -39%
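Inhibition of viral replication was scored as loss of reporter luminescence in HFFs infected with HCMV-luciferase (MOI 1 PFU/cell) for 72 h; compounds tested at 2 doses, normalized to buffer and Salinomycin controls.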
SARS PLpro yeast = SARS-CoV PLP inhibition in yeast; S. cerevisiae expressing SARS-CoV PLpro, growth rescue; Potency, µM (series often up to 32.9 µM), usual class: activators; hit rate 0.19% among 330,000; calls by dose curve; note: nearly all actives have a fitted effect of over 55% in size
HCV inhibitor = HCV inhibition; Huh7.5.1 HCVcc-Cre infection, luciferase reporter, 44 h; Potency, µM (series often up to 41.8 µM), actives largely listed as inhibitors; hit rate 3.4% among 340,000; AID 651820; active = well fitted inhibition curve with a large enough effect; inconclusive = small, poorly fitted or top-dose-only effect, or another doubt; inactive = no such curve, though single readings can be large or run the other way
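HCVcc-Cre virus at an moi near 0.5 was added right after compound to cells cultured 4 h from seeding (1,000 cells/well). Luciferase activity was determined 44 h later, 15 min after substrate addition at RT.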
MARV entry inh = blocks Marburg virus binding to or entry into cells; hit rate 1.8% among 300,000; Marburg virus pseudotyped entry inhibition, cell reporter; Potency, µM (doses to about 37.8 µM), most hits filed as inhibitors; calls by dose curve; tested in HEK293 cells
FMDV inh = antivirals against foot and mouth disease virus; FMDV antiviral cell-based qHTS; Potency, µM (top dose mostly 57.9 µM), usual class: inhibitors; hit rate 1.2% among 410,000; AID 1159524; calls by dose curve; tested in HEK293T cells; note: read-out not given here; nearly all actives have a fitted effect of over 45% in size
Numbers stand for hits; – = inactive; ? = inconclusive; · = no result shown; ! = a repeat was not active; [ ] = another dose, or the depositor's remark. A selection: hits, their analogues and other compounds. The true share with any hit is near 8%.

SMILES | Lassa entry inh | HCMV inh | SARS PLpro yeast | HCV inhibitor | MARV entry inh | FMDV inh
Cc1ccc2c(c1)C=CC(C#N)N2C(=O)Oc1ccccc1 (stereo not drawn) | · | – | · | · | · | –
CCC(=O)Nc1ccc(C)cc1-c1nc2ccccc2n(CC(=O)c2ccc(C)cc2)c1=O | – | – | · | · | – | –
COc1cc2c(c(OC)c1OC)-c1ccc(NCc3ccccc3)c(=O)cc1C(NC(C)=O)CC2 (stereo not drawn) | · | -80.4 | · | · | · | –
CCN(CC(=O)NCc1cccs1)C(=O)c1ccc(S(=O)(=O)Nc2ccccc2F)cc1 | · | – | – | – | · | –
COc1ccc(OC)c(-c2cnc(OC(C)(C)C)nc2OC(C)(C)C)c1 | ? | – | – | – | – | ?
COC(=O)c1ccc2c(=O)n(Cc3ccco3)c(SCC(=O)Nc3ccccc3Cl)nc2c1 | – | – | – | ? | – | –
CCCCCc1cc(O)c2c3c(c(=O)oc2c1)CN(C)CC3 | · | – | – | 10µM | · | –
CC(C)Oc1ccc(C(=O)Nc2ccc(Cl)c(S(=O)(=O)Nc3ccc(Cl)cc3)c2)cc1 | 11µM | – | – | ? | ? | –
COC(=O)C1=C(C)N(Cc2ccc(C(F)(F)F)cc2)C(=NCc2ccc3c(c2)OCO3)NC1c1ccccc1 (stereo not drawn) | · | -100 | · | · | · | ·
COc1cccc(-c2cnc3c(NC=O)cc(-c4ccc(O)c(OC)c4)cn23)c1 | · | – | · | · | · | –
COc1ccc(C(=O)c2c(C(F)(F)F)oc3c2C(=O)c2ccccc2C3=O)cc1OC | 2.5µM | -103 | – | ? | 2.8µM | 10µM
Cc1ccc2c(CN3CCCCC3)cc(=O)oc2c1 | – | -77 | – | – | – | –
CC1=C(Br)C2=C(CC1)NC(=O)/C2=N\N1C(=O)C2CCCCC2C1=O (stereo not drawn) | · | · | · | · | – | ·
OC1CCN(Cc2ccc3c(c2)CN(Cc2ccc(Oc4ncccn4)cc2)CCO3)CC1 | · | · | · | · | · | –
C[C@H]1CNC(=O)c2c(C(=O)N3CCN(c4ccccc4)CC3)ncn21 | · | – | · | · | · | ·
Cc1[nH]c(C(=O)N/N=C/c2ccc(C(=O)O)cc2)c(C)c1C(=O)N/N=C/c1ccc(C(=O)O)cc1 | – | – | – | – | ? | –
COc1ccccc1N1CCN(/N=C/c2ccc(Cl)c([N+](=O)[O-])c2)CC1 | · | – | – | – | · | –
CCc1ccc2c(c1)c(=O)c(S(=O)(=O)c1ccc(Cl)cc1)cn2CC | – | – | · | · | – | –
CCC1CN(Cc2cccc3nccnc23)Cc2cc(OC)ccc2O1 (stereo not drawn) | · | · | · | · | · | –
CCN1CCN(Cc2nc3cc(NC(=O)c4ccccc4[N+](=O)[O-])ccc3n2CC)CC1 | – | – | · | · | – | –
Cc1cccc(NS(=O)(=O)c2ccc(NC(=O)N3CCCC3)cc2)c1 | ? | – | · | · | · | –
CCOC(=O)N1CCN(C(=O)c2ccc3c(c2)sc2nc(-c4ccc(OC)cc4)cn23)CC1 | – | · | – | 14µM! | ? | –
Cc1csc2nc(COc3ccccc3NC(=O)c3ccc(C(C)(C)C)cc3)cc(=O)n12 | – | – | · | · | – | –
COc1cc2c(c(OC)c1OC)-c1ccc(N(C)CC(OC)OC)c(=O)cc1[C@@H](NC(C)=O)CC2 | ? | -87.4 | – | – | 1µM | –
O=C(Nc1ccc(Cl)c(S(=O)(=O)N2CCOCC2)c1)c1ccc2c(c1)OCCO2 | ? | -62 | – | 10µM | ? | –
SMILES | Lassa entry inh | HCMV inh | SARS PLpro yeast | HCV inhibitor | MARV entry inh | FMDV inh
COCCOc1nc2c(c(=O)n(C)c(=O)n2C)n1Cc1cccc(OC)c1 | – | ? | – | 11µM | ? | ?
Cc1ccc2ccc(C(Nc3cccc(C(F)(F)F)c3)c3cccnc3)c(O)c2n1 (stereo not drawn) | · | – | 10µM | ? | · | –
CCN(CC)S(=O)(=O)c1ccc2c(c1)c(=O)c(C(=O)N(C)Cc1ccccc1)cn2C | – | – | · | · | – | –
CCOc1ccc(/C=N/NC(=O)c2cc3c(OC)cc(OC)c(OC)c3[nH]2)cc1 | · | – | – | 11µM | · | –
CN(C)c1cccc(C(=O)N2CCC(c3ccncc3)CC2)c1 | – | – | · | · | · | –
COC(=O)CNC(=O)c1ccc(C)s1 | – | -101.8 | – | – | – | –
Cc1cc2oc(=O)cc(CN3CCN(S(=O)(=O)c4cccs4)CC3)c2cc1C | 14µM | – | – | ? | 14µM | ?
Cc1ccc2c(-c3ccnc(Nc4ccccc4)n3)c(-c3ccc(F)cc3)nn2n1 | 25µM | · | · | · | · | ·
CCCCCc1cc(O)c2c(C)cc(=O)oc2c1 | ? | -105.4 | – | 11.2µM | – | –
COc1ccc(Cl)cc1CC1(C)C(=O)Nc2ccc(S(=O)(=O)NC3CCCCC3)cc21 (stereo not drawn) | · | ? | · | · | · | –
CCOC(=O)c1[nH]ncc1CN1CCCC(C(=O)c2ccc(C(C)(C)C)cc2)C1 (stereo not drawn) | · | – | – | – | · | ?
Cc1cc(C)cc(NC(=O)C2CCCN(c3nc(C)cc(C)n3)C2)c1 (stereo not drawn) | – | – | – | · | – | –
Cc1ccc2nc(Cl)c3cc(C(=O)N4CCCCC4)sc3c2c1 | – | – | · | · | – | –
CCC(C)COC(=O)C(C#N)c1nc2ccccc2nc1N1CCCCC1 (stereo not drawn) | – | ? | – | – | – | –
CN(C)Cc1ccccc1Sc1ccccc1Br | – | – | – | – | – | –
Cc1nn(C)cc1CN1CCOc2ccc(CN3CCC(Oc4cccnc4)CC3)cc2C1 | · | · | · | · | · | –
O=C(Nc1ccc(Cl)c(S(=O)(=O)N2CCOCC2)c1)c1ccccn1 | – | – | – | – | ? | –
COc1ccc(N2CCN(Cc3cc(=O)oc4cc(-c5ccccc5)c(O)cc34)CC2)cc1 | – | -80 | – | – | ? | –
COc1ccc(NS(=O)(=O)c2cc(NC(=O)c3ccc(Cl)cc3)ccc2N2CCOCC2)cc1 | ? | ? | – | 7.9µM | 1.1µM | –
CSc1cccc(NC(=S)N(CCN(C)C)C(C)c2ccccn2)c1 (stereo not drawn) | ? | – | – | ? | 10µM | –
CCOC(=O)C1CCN(C(=O)c2ccc3c(c2)sc2nc(-c4ccc(OC)cc4)cn23)CC1 | – | · | · | · | · | –
COc1ccc(Cn2c(=O)[nH]c3cc(C(=O)Nc4ccc(N5CCN(C)CC5)cc4)ccc32)cc1 | – | – | – | ? | ? | –
COc1cccc(CC(=O)NCC2Cc3cc(Cl)cc(-c4ncccn4)c3O2)c1 (stereo not drawn) | · | · | · | · | · | –
CCCOc1ccc2[nH]c(C(=O)N/N=C/c3cc(OC)c(OC)c(OC)c3)cc2c1 | · | – | – | – | · | –
O=C(CSc1cn(CC(=O)N2CCCCC2)c2ccccc12)NCc1ccccc1 | – | – | · | · | · | –
CCN(CC)CCCN=C1N[C@@H](c2cccc(C(F)(F)F)c2)C(C(=O)OC)=C(C)N1CC | · | ? | – | 10µM | · | –
CCN(CC)CCOC(=O)C1(C2CCCCC2)CCCCC1 | ? | – | – | –[8.37 µM] | 13µM | –
O=C(Nc1ccc(F)cc1F)N1CCCN(c2ccc([N+](=O)[O-])cn2)CC1 | – | ? | – | ? | – | ?
COc1ccc(CNC(=O)Cn2c(=O)nc(-c3ccccc3F)c3cc(Cl)ccc32)cc1OC | ? | – | · | · | · | –
CCC1CCCCN1CCCNC(=O)c1cc2c(Cl)nc3ccc(C)cc3c2s1 (stereo not drawn) | ? | -106 | · | · | ? | –
